Inconclusive results are not listed. Activity calls are given as the source filed them. Rule for the calls: active = hit-call score of the fitted dose curve at least 0.9, where 1 is the maximum; inconclusive = response in the unintended direction; inactive = score below 0.9.
What follows are molecules tested against human Phosphatase and Tensin Homolog (PTEN), PTEN (gene 5728) (UniProt P60484) (assay: NVS_ENZ_hPTEN: NovaScreen (NVS) Enzymatic Assay for human Phosphatase and Tensin Homolog (PTEN) (AID 2283203)).
Chain of human Phosphatase and Tensin Homolog (PTEN), PTEN (gene 5728) (P60484 whole entry, looked up): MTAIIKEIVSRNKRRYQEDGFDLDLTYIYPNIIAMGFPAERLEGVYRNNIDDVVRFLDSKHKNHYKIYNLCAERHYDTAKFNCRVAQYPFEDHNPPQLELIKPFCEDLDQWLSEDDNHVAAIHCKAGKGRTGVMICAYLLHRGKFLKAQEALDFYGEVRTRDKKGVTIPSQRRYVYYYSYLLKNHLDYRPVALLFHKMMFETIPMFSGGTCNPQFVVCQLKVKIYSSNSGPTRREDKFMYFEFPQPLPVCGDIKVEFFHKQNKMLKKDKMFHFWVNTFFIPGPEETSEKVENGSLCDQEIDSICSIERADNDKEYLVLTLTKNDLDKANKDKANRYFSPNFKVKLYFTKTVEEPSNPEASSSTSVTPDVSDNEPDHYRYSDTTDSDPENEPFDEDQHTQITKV
Summary of the method: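 Loss of fluorescent product signal after mobility-shift separation reports PTEN activity, recombinant human enzyme, 1 h after compound addition. Single 25 uM duplicate screen, then concentration-response on actives; DMSO baseline.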
For `Nc1ccc([N+](=O)[O-])cc1Cl`, the AC50 was 2.67 µM (active). `CCOP(=S)(OCC)SCSc1ccc(Cl)cc1` was tested, and the outcome was “inactive”. `Cc1ccc(C(=O)Cl)cc1` was tested, and the outcome was “inactive”. In the case of `ClC(Cl)=C(c1ccc(Cl)cc1)c1ccccc1Cl`, the outcome is reported as “inactive”. For `Cn1[nH]nnc1=S`, the AC50 was 1.08 µM (active). `O=c1ssc(Cl)c1Cl` was tested, and the outcome was “inactive”. In the case of `Clc1ccc(Oc2ccccc2)cc1`, the outcome is reported as “inactive”.

What follows are molecules tested against Tyrosine-protein phosphatase non-receptor type 12 (Homo sapiens) (UniProt Q05209) (assay: NVS_ENZ_hPTPN12: NovaScreen (NVS) Enzymatic Assay for human Protein Tyrosine Phosphatase Non-receptor Type 12 (PTPN12) (AID 2283204)).
Chain of Tyrosine-protein phosphatase non-receptor type 12 (Homo sapiens) (Q05209 whole entry, looked up): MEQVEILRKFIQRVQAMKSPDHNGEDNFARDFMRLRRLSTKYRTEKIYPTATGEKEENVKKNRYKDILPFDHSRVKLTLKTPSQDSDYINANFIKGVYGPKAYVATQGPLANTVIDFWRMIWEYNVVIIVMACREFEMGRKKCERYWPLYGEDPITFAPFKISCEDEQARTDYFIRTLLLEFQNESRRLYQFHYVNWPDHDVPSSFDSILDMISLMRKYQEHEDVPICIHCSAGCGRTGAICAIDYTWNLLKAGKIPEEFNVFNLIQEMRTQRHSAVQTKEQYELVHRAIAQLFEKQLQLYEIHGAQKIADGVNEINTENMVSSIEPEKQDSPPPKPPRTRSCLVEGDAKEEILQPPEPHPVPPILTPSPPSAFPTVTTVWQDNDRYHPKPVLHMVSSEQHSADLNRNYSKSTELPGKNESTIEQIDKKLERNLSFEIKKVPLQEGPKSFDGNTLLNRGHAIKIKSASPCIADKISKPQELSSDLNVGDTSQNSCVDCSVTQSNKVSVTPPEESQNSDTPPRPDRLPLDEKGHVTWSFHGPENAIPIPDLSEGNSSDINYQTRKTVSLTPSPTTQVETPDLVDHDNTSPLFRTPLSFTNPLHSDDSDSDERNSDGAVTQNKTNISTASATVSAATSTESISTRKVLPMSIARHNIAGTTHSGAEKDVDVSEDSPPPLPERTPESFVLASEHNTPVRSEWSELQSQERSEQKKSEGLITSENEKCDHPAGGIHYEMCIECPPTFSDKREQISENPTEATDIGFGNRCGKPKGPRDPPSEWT
Procedure: NVS_ENZ_hPTPN12 is a biochemical, single-readout assay that uses extracted gene-proteins in a cell-free assay. Measurements were taken 1.33 hours after chemical dosing in a 384-well plate.NVS_ENZ_hPTPN12 is one of one assay component(s) measured or calculated from the NVS_ENZ_hPTPN12 assay. It is designed to make measurements of enzyme activity, a form of enzyme reporter, as detected with fluorescence intensity signals by Fluorescence and electrophoretic mobility shift technology.Data from the assay component NVS_ENZ_hPTPN12 was analyzed into 1 assay endpoint. This assay endpoint, NVS_ENZ_hPTPN12, was analyzed in the positive analysis fitting direction relative to DMSO as the negative control and baseline of activity. Using a type of enzyme reporter, loss-of-signal activity can be used to understand changes in the enzymatic activity as they relate to the gene PTPN12. Furthermore, this assay endpoint can be referred to as a primary readout, because this assay has produced multiple assay endpoints where this one serves a enzymatic activity function. To generalize the intended target to other relatable targets, this assay endpoint is annotated to the phosphatase intended target family, where the subfamily is non-receptor tyrosine phosphatase.
Binding assays used specific radioligands (tritiated, iodinated) with non-radioactive competitive displacement ligands in agonist or antagonist protocols (as indicated) and various reference compounds and inhibitors to titrate specific binding to receptors and transporters. Most enzyme assays (CYPs, kinases, phosphatases, proteases, HDACs) used recombinant protein and specific substrates (fluorescence mostly, some colorimetric and radioactive) and inhibitors, followed by a biochemical separation of substrate and product. All assays for the biochemical HTS were initially run in duplicate at a single concentration (10 uM for CYP450 assays and 25 uM for all others). Assay-chemical combinations meeting a pre-defined threshold (e.g., 30% inhibition and other criteria defined below) were then run in singleton concentration-response format with maximum concentration of 20 uM for CYPs and 50 uM for all others. Each assay was run with positive and negative controls, and concurrent controls on every plate. The follow-up (secondary) screen tested active chemical-pairs in concentration series, as well as a few additional assays not tested in the primary screen, some selected negative inactives, and several cases re-run in the concentration series for confirmatory purposes.
With `O=C(O)C(Cl)Cl` the outcome was “inactive”. `O=P1(N(CCCl)CCCl)NCCCO1` (stereo not drawn) was tested, and the outcome was “inactive”. For `ClC1=C(Cl)C2(Cl)C3C(Cl)C(Cl)CC3C1(Cl)C2(Cl)Cl` (stereo not drawn), the outcome was “inactive”. `O=c1ssc(Cl)c1Cl` was tested, and the outcome was “inactive”.

Each molecule was assayed against human Protein Tyrosine Phosphatase Non-receptor Type 9 (PTPN9), PTPN9 (gene 5780) (UniProt P43378) (assay: NVS_ENZ_hPTPN9: NovaScreen (NVS) Enzymatic Assay for human Protein Tyrosine Phosphatase Non-receptor Type 9 (PTPN9) (AID 2283209)).
Chain of human Protein Tyrosine Phosphatase Non-receptor Type 9 (PTPN9), PTPN9 (gene 5780) (P43378 whole entry, looked up): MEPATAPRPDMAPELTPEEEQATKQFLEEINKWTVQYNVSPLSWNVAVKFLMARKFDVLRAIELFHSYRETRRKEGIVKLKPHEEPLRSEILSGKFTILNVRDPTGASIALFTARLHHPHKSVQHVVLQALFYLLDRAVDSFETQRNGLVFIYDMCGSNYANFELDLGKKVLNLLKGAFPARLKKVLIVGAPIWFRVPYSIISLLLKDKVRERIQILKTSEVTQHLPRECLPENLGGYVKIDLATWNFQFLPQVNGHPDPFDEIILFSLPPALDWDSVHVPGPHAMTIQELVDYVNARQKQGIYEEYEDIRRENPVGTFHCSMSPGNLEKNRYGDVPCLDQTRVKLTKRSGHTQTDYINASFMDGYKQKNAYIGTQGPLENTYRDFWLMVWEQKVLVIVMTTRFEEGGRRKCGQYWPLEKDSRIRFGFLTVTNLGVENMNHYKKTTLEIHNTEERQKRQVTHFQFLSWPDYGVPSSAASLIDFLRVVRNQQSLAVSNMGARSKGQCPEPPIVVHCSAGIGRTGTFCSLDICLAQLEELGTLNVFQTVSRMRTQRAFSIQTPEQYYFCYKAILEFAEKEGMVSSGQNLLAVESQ
Summary of the method: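 Sf9-expressed enzyme in a cell-free assay, fluorescence read 1.33 h after dosing with mobility-shift separation of substrate and product. Tested at 25 uM in duplicate, then up to 50 uM; signal loss versus DMSO.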
`OCC1CO1` (stereo not drawn) was tested, and the outcome was “inactive”. In the case of `CCC(C)(C)c1ccc(O)cc1`, the AC50 is reported as 42.1 µM (active). With `CN(C)C(=O)Cl` the AC50 was 41.7 µM (active).

What follows are molecules tested against human Protein Tyrosine Phosphatase Non-receptor Type 6 (PTPN6), PTPN6 (gene 5777) (UniProt P29350) (assay: NVS_ENZ_hPTPN6: NovaScreen (NVS) Enzymatic Assay for human Protein Tyrosine Phosphatase Non-receptor Type 6 (PTPN6) (AID 2283210)).
Chain of human Protein Tyrosine Phosphatase Non-receptor Type 6 (PTPN6), PTPN6 (gene 5777) (P29350 whole entry, looked up): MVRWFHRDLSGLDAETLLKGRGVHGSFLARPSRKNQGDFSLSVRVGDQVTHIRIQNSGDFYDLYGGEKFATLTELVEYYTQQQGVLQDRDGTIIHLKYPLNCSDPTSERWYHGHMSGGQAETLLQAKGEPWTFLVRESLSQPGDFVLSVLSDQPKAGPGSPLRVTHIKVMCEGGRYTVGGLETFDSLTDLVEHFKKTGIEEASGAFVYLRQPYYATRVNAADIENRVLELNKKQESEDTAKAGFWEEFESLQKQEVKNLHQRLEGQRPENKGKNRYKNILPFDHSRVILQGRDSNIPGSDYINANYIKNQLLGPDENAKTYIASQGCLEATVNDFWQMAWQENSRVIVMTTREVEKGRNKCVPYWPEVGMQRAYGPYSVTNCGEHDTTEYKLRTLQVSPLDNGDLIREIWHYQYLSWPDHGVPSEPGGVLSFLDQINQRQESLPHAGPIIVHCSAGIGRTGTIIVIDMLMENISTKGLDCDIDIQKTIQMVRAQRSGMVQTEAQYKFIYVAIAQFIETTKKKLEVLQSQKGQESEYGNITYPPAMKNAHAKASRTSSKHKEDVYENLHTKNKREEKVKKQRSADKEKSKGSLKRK
Summary of the method: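 Recombinant human PTPN6 from SF9 cells, enzyme activity followed by fluorescence after mobility-shift separation of substrate and product at 1.33 h. Chemicals first tested at a single 25 uM in duplicate, then confirmed across concentration series; loss of signal relative to DMSO.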
With `CCOS(=O)(=O)OCC` the outcome was “inactive”. With `O=C(O)C1C(C(=O)O)C2(Cl)C(Cl)=C(Cl)C1(Cl)C2(Cl)Cl` (stereo not drawn) the outcome was “inactive”. `CN(C)C(=O)Cl` was tested, and the outcome was “inactive”. For `ClC(Cl)c1ccccc1`, the outcome was “inactive”.
